From PubChem BioAssay (NCATS)
Records with an inconclusive call do not appear. A call without a number means that no potency is given here. Values without a mark were called inactive. Active and inactive are the calls of the source. Calls come from the whole dose curve; as a rule, active = well fitted inhibition curve with a large enough effect; inconclusive = small, poorly fitted or top-dose-only effect; inactive = flat fitted curve, though single readings scatter.

How the values were obtained:
[1] = qHTS profiling for inhibitors of Plasmodium falciparum proliferation (AID 504749); note: nearly all actives have a fitted effect of over 60% in size; conditions: P. falciparum in erythrocytes, SYBR Green DNA, 72 h, at 28.7 µM (top of the series)
Summary of the method: (§1)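 Three-day growth assay of blood-stage parasites in erythrocytes (0.3% parasitemia, 2.5% hematocrit) at 37 C, 5% CO2, quantified by SYBR Green DNA staining after overnight detergent lysis.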

3D7 = test: as above; conditions: P. falciparum in erythrocytes, SYBR Green DNA, 72 h; series mostly up to 28.7 µM
Summary of the method: as §1

7G8 = test: as above; conditions: P. falciparum in erythrocytes, SYBR Green DNA, 72 h; series mostly up to 28.7 µM
Summary of the method: as §1

AA1029 = test: as above; conditions: P. falciparum in erythrocytes, SYBR Green DNA, 72 h; series mostly up to 28.7 µM
Summary of the method: as §1

AS120 = test: as above; conditions: P. falciparum in erythrocytes, SYBR Green DNA, 72 h; series mostly up to 28.7 µM
Summary of the method: as §1

ATS189 = test: as above; conditions: P. falciparum in erythrocytes, SYBR Green DNA, 72 h; series mostly up to 28.7 µM
Summary of the method: as §1

ATS95 = test: as above; conditions: P. falciparum in erythrocytes, SYBR Green DNA, 72 h; series mostly up to 28.7 µM
Summary of the method: as §1

C2A = test: as above; conditions: P. falciparum in erythrocytes, SYBR Green DNA, 72 h; series mostly up to 28.7 µM
Summary of the method: as §1

CP185 = test: as above; conditions: P. falciparum in erythrocytes, SYBR Green DNA, 72 h; series mostly up to 28.7 µM
Summary of the method: as §1

CP191 = test: as above; conditions: P. falciparum in erythrocytes, SYBR Green DNA, 72 h; series mostly up to 28.7 µM
Summary of the method: as §1

CP192 = test: as above; conditions: P. falciparum in erythrocytes, SYBR Green DNA, 72 h; series mostly up to 28.7 µM
Summary of the method: as §1

CP194 = test: as above; conditions: P. falciparum in erythrocytes, SYBR Green DNA, 72 h; series mostly up to 28.7 µM
Summary of the method: as §1
Potency is the fitted concentration of half-maximal effect.

SMILES | activity, negative = inhibition ([1]; parasite line A) | activity, negative = inhibition ([1]; parasite line B) | Potency (3D7) | Potency (7G8) | Potency (AA1029) | Potency (AS120) | Potency (ATS189) | Potency (ATS95) | Potency (C2A) | Potency (CP185) | Potency (CP191) | Potency (CP192) | Potency (CP194)
F[Si-2](F)(F)(F)(F)F | 3.4% | 19.2% | inactive | inactive | inactive | inactive | inactive | inactive | inactive | inactive | inactive | inactive | inactive
OC[C@H]1O[C@@](CO)(O[C@H]2O[C@H](CO)[C@@H](O)[C@H](O)[C@H]2O)[C@@H](O)[C@@H]1O | 11.2% | -0.203% | inactive | inactive | inactive | inactive | inactive | inactive | inactive | inactive | inactive | inactive | inactive
Cc1ccc(S(=O)(=O)NCl)cc1 | -0.743% | 4.28% | inactive | inactive | inactive | inactive | inactive | inactive | inactive | inactive | inactive | inactive | inactive
C=Cc1ccc(S(=O)(=O)O)cc1 | 12.2% | -6.31% | inactive | inactive | inactive | inactive | inactive | inactive | inactive | inactive | inactive | inactive | inactive
O=C(O)/C=C/C(=O)Nc1ccc(S(=O)(=O)Nc2nccs2)cc1 | 17.5% | -1.66% | inactive | inactive | inactive | inactive | inactive | inactive | inactive | inactive | inactive | inactive | inactive
Cc1ccccn1 | 14.6% | 15% | inactive | inactive | inactive | inactive | inactive | inactive | inactive | inactive | inactive | inactive | inactive
NC(N)=O | 0.0876% | -2.3% | inactive | inactive | inactive | inactive | inactive | inactive | inactive | inactive | inactive | inactive | inactive
CC(C)CCC[C@@H](C)[C@H]1CC[C@H]2[C@@H]3CC=C4C[C@@H](O)CC[C@]4(C)[C@H]3CC[C@]12C | 4.96% | -1.65% | inactive | inactive | inactive | inactive | inactive | inactive | inactive | inactive | inactive | inactive | inactive
CCC(C(=O)NC(N)=O)c1ccccc1 (stereo unspecified) | -3.47% | 11.3% | inactive | inactive | inactive | inactive | inactive | inactive | inactive | inactive | inactive | inactive | inactive
O=C(O)c1ccc(NC(=O)[C@H](Cc2ccc(O)cc2)NC(=O)c2ccccc2)cc1 | 3.76% | 5.17% | inactive | inactive | inactive | inactive | inactive | inactive | inactive | inactive | inactive | inactive | inactive
CC(O)CN(C)C (stereo unspecified) | 11.7% | -4.96% | inactive | inactive | inactive | inactive | inactive | inactive | inactive | inactive | inactive | inactive | inactive
CC(=O)Nc1ccc(OC(=O)c2ccccc2O)cc1 | -9.69% | 13.7% | inactive | inactive | inactive | inactive | inactive | inactive | inactive | inactive | inactive | inactive | inactive
O=C(O)[C@H]1C(=CCO)O[C@H]2CC(=O)N12 | 6.84% | 1.77% | inactive | inactive | inactive | inactive | inactive | inactive | inactive | inactive | inactive | inactive | inactive
CC1CC(O)CC(C)(C)C1 (stereo unspecified) | -1.2% | 7.51% | inactive | inactive | inactive | inactive | inactive | inactive | inactive | inactive | inactive | inactive | inactive
Cc1nc(NS(=O)(=O)c2ccc(N)cc2)nc(C)c1Br | 7.52% | -0.222% | inactive | inactive | inactive | inactive | inactive | inactive | inactive | inactive | inactive | inactive | inactive
O=C(OC1C[C@@H]2CC3C[C@H](C1)N2CC3=O)c1c[nH]c2ccccc12 (stereo partly specified) | -11.9% | -12.9% | inactive | 11.2 µM (active) | inactive | inactive | inactive | inactive | inactive | inactive | inactive | inactive | inactive
Cc1cc(C(=O)NCCc2ccc(S(=O)(=O)NC(=O)NN3CCCCCC3)cc2)no1 | 7.09% | 6.94% | inactive | inactive | inactive | inactive | inactive | inactive | inactive | inactive | inactive | inactive | inactive
